Test results reported in PubChem BioAssay (NCATS).
Inconclusive results are not listed. Entries that show only a call come without a potency. Calls of active or inactive are those of the source. The call rests on the fitted dose curve; in most records, active means well fitted curve in the direction sought with a large enough effect; inconclusive means small, poorly fitted or top-dose-only effect, or another doubt; inactive means no such curve, though single readings can be large; an effect the other way counts as inactive or inconclusive. Numbered stars: 1 amine (or outer) side, 2 acyl side, 3 side chain; on linkers, the order of the positions; unused ones are H or OH. Bridge positions count the residues as written; N and C are the ends. Square brackets hold non-standard residues; d marks the D form. Peptide text beside a SMILES is read from it. ξ: configuration not given here. Phe(3R-OH) = O=C([C@@H](N[*:1])[C@H](O[*:3])c1ccccc1)[*:2]; NMeTrp(4-OMe) = CN[C@@H](Cc1c[nH]c2cccc(OC)c12)C(=O)O; ξThr(3R)(O-yl) = C[C@@H](O[*:3])C(N[*:1])C(=O)[*:2]; NMeThr(3ξ) = CN[C@H](C(=O)O)C(C)O; NMeL = CN[C@@H](CC(C)C)C(=O)O; NMeV = CN[C@H](C(=O)O)C(C)C; ξIle = CC[C@H](C)C(N)C(=O)O; ξV = CC(C)C(N)C(=O)O

Assays:
[1] = HPAF-II 18hr Apoptosis Induction qHTS against the NCATS CANVASS Library (AID 1347360)
Method in brief: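 HPAF-II cells (500/well, DMEM + 10% FBS) were exposed to compounds for 18 hours at 37 degrees C. Caspase-3/7 activity was then read by Caspase-Glo 3/7 luminescence after 15 min at room temperature.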

[2] = qHTS for Hypoxia signaling pathway (HIF-1) antagonists against the NCATS CANVASS Library (AID 1347374); further: nearly all actives have a fitted effect of over 60% in size; further: potency means the concentration at half of the fitted maximal effect
Method in brief: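 HRE-bla ME-180 cells (2,000/well, 0.5% dialyzed FBS) were pre-incubated 5 h, then given an 11-point compound series plus CoCl2 (60 uM solution as added) for 17 h at 37C. CCF4 β-lactamase read (ex 405, em 460/530 nm) after 2 h at RT.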

[3] = qHTS for activators of Nrf2/ARE signaling pathway screened against the NCATS CANVASS Library (AID 1347391); further: nearly all actives have a fitted effect of over 60% in size
Method in brief: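 Cells carrying an ARE-driven beta-lactamase reporter (HepG2 background) are dosed for 16 h, then stained with CCF4. Cell viability in the same wells is measured by CellTiter-Glo luminescence.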

[4] = qHTS for inhibitors of ER calcium dysfunction: SERCaMP assay screened against the NCATS CANVASS Library (AID 1347393); further: nearly all actives have a fitted effect of over 40% in size; further: potency means the concentration at half of the fitted maximal effect
Method in brief: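 qHTS in SH-SY5Y reporter cells: 16 h compound pretreatment, 4 h thapsigargin, then secreted Gaussia luciferase measured by luminescence.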

[5] = Redox Reaction Profiling qHTS: Assay Interference Panel against the NCATS CANVASS Library (AID 1347401); further: potency means the concentration at half of the fitted maximal effect
Method in brief: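 Resazurin (5 uM) conversion to resorufin measured with 200 uM DTT in 50 mM HEPES pH 7.3, 50 mM NaCl. Compounds tested in 11-point qHTS series. Fluorescence (ex 525/em 598 nm) read before and after 15 min dark incubation.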

[6] = HEK-293 Cancer Cell Toxicity qHTS against the NCATS CANVASS Library (AID 1347355); further: series mostly up to about 46 µM; nearly all actives have a fitted effect of over 65% in size
Method in brief: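 qHTS cytotoxicity: compounds tested in 11 concentrations on 1000 seeded cells per well over 72 h; bortezomib served as control; signal from CellTiter-Glo luminescence.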

[7] = SDT Cancer Cell Toxicity qHTS against the NCATS CANVASS Library (AID 1347365); further: nearly all actives have a fitted effect of over 60% in size
Method in brief: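 Dispense 500 SDT cells per well; pin-transfer compounds; incubate 72 hr at 37C, 5% CO2, 95% RH; add CellTiterGlo and read luminescence.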

[8] = G06 Cancer Cell Toxicity qHTS against the NCATS CANVASS Library (AID 1347368); further: nearly all actives have a fitted effect of over 60% in size; further: potency means the concentration at half of the fitted maximal effect
Method in brief: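 Cytotoxicity toward canine glioma G06 cells is scored from cellular ATP via luminescence after 72 hr compound exposure at 500 cells/well.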

[9] = qHTS for Antimalaria activity screened against the NCATS CANVASS Library (AID 1347380); further: nearly all actives have a fitted effect of over 40% in size; further: potency means the concentration at half of the fitted maximal effect
Method in brief: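 Growth inhibition of asexual erythrocytic P. falciparum Dd2 was quantified by SYBR Green DNA staining. Cultures grew 72 h with compound (11-point series) in hypoxic gas at 37C; lysis and staining lasted 18 h.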

[10] = ZIKV-mCherry secondary qHTS for Zika virus inhibitors (AID 1347158); further: top concentration of the series differs between compounds
Method in brief: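 After overnight seeding at 37 °C, Vero cells receive compound and then ZIKV-mCherry (MOI 1). Following 48-72 h infection, cells are fixed, counterstained with Hoechst, and imaged; percent infected cells is derived from an mCherry intensity cut-off of 450 RFU.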

[11] = system: Zika virus NS2B-NS3 protease (linked construct); test: 384 well plate NINDS Rhodamine confirmatory qHTS for Zika virus inhibitors (AID 1347164);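 further: fluorescence from protease cleavage of Ac-LKRR-rhodamine 110 substrate; potency means the concentration at half of the fitted maximal effect; nearly all actives have a fitted effect of over 65% in size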
Method in brief: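 Linked protease at a final 5 nM, 30 nM or 60 nM was preincubated ~15 min with compounds, then given 10 microM Ac-LKRR-Rhodamine 110. Fluorescence (ex 485/em 538 nm) after 25 min in the dark at room temperature.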

[12] = Tertiary RLuc qRT-PCR qHTS assay for Zika virus inhibitors (AID 1347169); further: top concentration of the series differs between compounds; nearly all actives have a fitted effect of over 55% in size
Method in brief: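 Vero cells (1,000 per well) plated overnight at 37 degrees C, treated with compound in DMSO, then infected with recombinant ZIKV-RLuc (Cambodian) at MOI 1-2 for 48-72 hrs. Live-cell Renilla luciferase substrate added; luminescence read after 1-1.5 hrs.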

Q: With `O=C(O)CC1OC(=O)c2c(O)cccc21` (stereo unspecified) as the molecule, how does the Potency [1] read?
A: inactive

Q: What about the Potency [2] of the same molecule?
A: inactive

Q: What about the Potency [3] of the same molecule?
A: inactive

Q: What about the Potency [4] of the same molecule?
A: inactive

Q: And the Potency [5]?
A: inactive

Q: For `O=C(O)[C@@]12CO[C@@]3(O)C4CCN(CC[C@H]31)[C@H]4c1c2[nH]c2ccccc12`, which Potency [6] is on record?
A: inactive

Q: And the Potency [1]?
A: inactive

Q: What about the Potency [7] of the same molecule?
A: inactive

Q: And the Potency [8]?
A: inactive

Q: And the Potency [2]?
A: inactive

Q: And the Potency [3]?
A: inactive

Q: And the Potency [4]?
A: inactive

Q: What about the Potency [5] of the same molecule?
A: inactive

Q: What does the source list for `CC[C@H](C)C(NC(=O)[C@@H](NC)C(C)C)C(=O)NC1C(=O)N(C)[C@@H](C(C)O)C(=O)N[C@@H](C(C)C)C(=O)N(C)[C@@H](CC(C)C)C(=O)NC(C(C)C)C(=O)N(C)[C@@H](C(C)C)C(=O)N(C)[C@@H](Cc2c[nH]c3cccc(OC)c23)C(=O)N[C@@H](C(C)C)C(=O)N[C@@H]([C@H](O)c2ccccc2)C(=O)N[C@@H](C(C)C)C(=O)O[C@@H]1C` (stereo partly drawn) (H-[NMeV][ξIle][ξThr(3R)(O-yl)][NMeThr(3ξ)]V[NMeL][ξV][NMeV][NMeTrp(4-OMe)]V[Phe(3R-OH)]V; ester 3-C)?
A: Potency [1]: inactive; Potency [2]: inactive; Potency [9]: 3.75 µM (active); Potency [3]: inactive; Potency [4]: 27.2 µM (active); Potency [5]: inactive

Q: For `C[C@@H]1C[C@H]2C[C@]3(CCCCN3C)[C@@H]3C[C@H]2[C@H](C1)N(C)C3`, which Potency [1] is on record?
A: inactive

Q: What about the Potency [7] of the same molecule?
A: inactive

Q: And the Potency [8]?
A: 18.7 µM (active)

Q: And the Potency [4]?
A: 30.5 µM (active)

Q: What about the Potency [5] of the same molecule?
A: inactive

Q: For `O=C(NCc1ccccc1Cl)c1ccc2c(O)c(S(=O)(=O)c3ccccc3)c(=O)[nH]c2c1`, which Potency [10] is on record?
A: inactive

Q: What about the Potency [11] of the same molecule?
A: 50.1 µM (active)

Q: What about the Potency [12] of the same molecule?
A: inactive

Q: With `C[C@@H](CCC[C@]1(C)C(=O)C=C[C@]23C[C@H]4C[C@H](O[C@@]4(C)C2)C31)C(=O)N[C@@H](CO)C(=O)O` (stereo partly specified) as the molecule, how does the Potency [6] read?
A: inactive

Q: What about the Potency [1] of the same molecule?
A: inactive

Q: What about the Potency [8] of the same molecule?
A: inactive

Q: And the Potency [2]?
A: inactive

Q: What about the Potency [4] of the same molecule?
A: inactive

Q: What about the Potency [5] of the same molecule?
A: inactive

Q: What does the source list for `COc1cc(O)c2c3c(c(O)cc(C)c13)C(=O)OC2`?
A: Potency [6]: inactive; Potency [1]: inactive; Potency [7]: inactive; Potency [8]: inactive; Potency [9]: inactive; Potency [5]: 21.5 µM (active)

Q: What does the source list for `C=C1/C=C\C(CCC)=C\c2csc(n2)C(C)NC(=O)C[C@@]2(CC(=O)O)CCC(=C)[C@H](C1)S2` (stereo partly specified)?
A: Potency [6]: inactive; Potency [1]: inactive; Potency [8]: inactive; Potency [2]: inactive; Potency [4]: inactive; Potency [5]: inactive

Q: For `C[C@H]1C[C@@H]([C@@H]2CC[C@]34O[C@H](CC[C@@]35C[C@H](C)C(=O)O5)CN24)OC1=O`, which Potency [1] is on record?
A: inactive

Q: What about the Potency [7] of the same molecule?
A: inactive

Q: And the Potency [8]?
A: inactive

Q: What about the Potency [2] of the same molecule?
A: inactive

Q: And the Potency [9]?
A: inactive

Q: What about the Potency [3] of the same molecule?
A: inactive

Q: And the Potency [4]?
A: inactive

Q: For `CC1(C)[C@H](Br)CC[C@]23C[C@]4(C)C(=O)CC12C[C@H]34`, which Potency [6] is on record?
A: inactive

Q: And the Potency [8]?
A: inactive

Q: And the Potency [2]?
A: inactive

Q: And the Potency [3]?
A: inactive

Q: What about the Potency [4] of the same molecule?
A: inactive

Q: What does the source list for `COc1cc(/C=C2/C(=O)N(c3ccc(O)cc3C(=O)O)[C@H](c3ccc(O)c(OC)c3)C2C(=O)Nc2ccc(O)cc2C(=O)O)ccc1O` (stereo partly specified)?
A: Potency [6]: inactive; Potency [1]: inactive; Potency [8]: inactive; Potency [2]: 8.38 µM (active); Potency [3]: inactive; Potency [4]: inactive

Q: Which results are given for `O=C(O)Cc1c[nH]c2ccccc12`?
A: Potency [6]: inactive; Potency [1]: inactive; Potency [2]: inactive; Potency [3]: inactive; Potency [4]: inactive

Q: With `C=C1C[C@@]23C=CC(=O)[C@@](C)(CCC(=O)Nc4c(O)ccc(C(=O)O)c4O)C2C[C@@H]1C(O)C3` (stereo partly specified) as the molecule, how does the Potency [6] read?
A: inactive

Q: What about the Potency [7] of the same molecule?
A: inactive

Q: What about the Potency [8] of the same molecule?
A: inactive

Q: And the Potency [2]?
A: inactive

Q: What about the Potency [9] of the same molecule?
A: inactive

Q: And the Potency [3]?
A: inactive

Q: What about the Potency [4] of the same molecule?
A: inactive

Q: For `CC(O)/C=C/C1(O)C(C)(C)CC(O)CC1(C)O` (stereo unspecified), which Potency [1] is on record?
A: inactive

Q: And the Potency [8]?
A: inactive

Q: What about the Potency [3] of the same molecule?
A: inactive

Q: What about the Potency [4] of the same molecule?
A: inactive

Q: What about the Potency [5] of the same molecule?
A: inactive

Q: For `CS/C=C/C(N)=O`, which Potency [6] is on record?
A: inactive

Q: What about the Potency [8] of the same molecule?
A: inactive

Q: What about the Potency [9] of the same molecule?
A: inactive

Q: What about the Potency [3] of the same molecule?
A: inactive

Q: And the Potency [4]?
A: inactive

Q: With `CC(=O)NC[C@@H]1O[C@H](CC/C=C(C)/C(C)=C/C=O)[C@H](C)C[C@H]1O` as the molecule, how does the Potency [6] read?
A: inactive

Q: What about the Potency [1] of the same molecule?
A: inactive

Q: And the Potency [8]?
A: inactive

Q: What about the Potency [9] of the same molecule?
A: inactive

Q: What about the Potency [4] of the same molecule?
A: 34.3 µM (active)

Q: With `C[C@@H]1C(=O)[C@]23CC[C@H]1C[C@]21O[C@H]2C(C)(C)C=CC(=O)[C@]23COC1=O` as the molecule, how does the Potency [6] read?
A: inactive

Q: And the Potency [7]?
A: inactive

Q: And the Potency [8]?
A: inactive

Q: What about the Potency [9] of the same molecule?
A: inactive

Q: What about the Potency [3] of the same molecule?
A: inactive

Q: What about the Potency [4] of the same molecule?
A: inactive

Q: And the Potency [5]?
A: inactive

Q: With `CN1C(=O)C2C(N=CN2C)N(C)C1=O` (stereo unspecified) as the molecule, how does the Potency [6] read?
A: inactive

Q: And the Potency [1]?
A: inactive

Q: And the Potency [7]?
A: inactive

Q: And the Potency [8]?
A: inactive

Q: And the Potency [2]?
A: inactive

Q: And the Potency [9]?
A: inactive

Q: And the Potency [3]?
A: inactive

Q: And the Potency [4]?
A: inactive

Q: What about the Potency [5] of the same molecule?
A: inactive

Q: With `O=Cc1ccc2n1C[C@@]1(C[C@H](O)[C@@H](CO)O1)OC2` as the molecule, how does the Potency [7] read?
A: inactive

Q: And the Potency [8]?
A: inactive

Q: And the Potency [9]?
A: inactive

Q: What about the Potency [3] of the same molecule?
A: inactive

Q: What about the Potency [4] of the same molecule?
A: inactive
